GDH-TPI counter-1: GDH-TPI coupled enzyme inhibition counter-screen | inhibition, % at 4.8 µM | GDH-TPI coupled enzyme counterscreen, NADH absorbance | 1.2% of 360,000 active
CCHF vOTU inh: CCHFV vOTU protease inhibition | Pep-AMC fluorescence | inhibition, % at 11.5 µM | 0.55% of 370,000 active | AID 651958
RecA intein inh: inhibitors of M. tuberculosis RecA intein splicing; P9WHJ3; cell-free RecA intein splicing, fluorescence; inhibition, % (no concentration beside the values); 0.75% of 290,000 active; in the data active = inhibition above about 30%
FBA Mtb inh: inhibitors of M. tuberculosis fructose-bisphosphate aldolase | inhibition, % at 1 µM | purified M. tuberculosis FBA, fluorescence read-out | P9WQA3 | 2.3% of 360,000 active; in the data active = inhibition above about 27%
Target sequence (P9WQA3 whole entry, looked up): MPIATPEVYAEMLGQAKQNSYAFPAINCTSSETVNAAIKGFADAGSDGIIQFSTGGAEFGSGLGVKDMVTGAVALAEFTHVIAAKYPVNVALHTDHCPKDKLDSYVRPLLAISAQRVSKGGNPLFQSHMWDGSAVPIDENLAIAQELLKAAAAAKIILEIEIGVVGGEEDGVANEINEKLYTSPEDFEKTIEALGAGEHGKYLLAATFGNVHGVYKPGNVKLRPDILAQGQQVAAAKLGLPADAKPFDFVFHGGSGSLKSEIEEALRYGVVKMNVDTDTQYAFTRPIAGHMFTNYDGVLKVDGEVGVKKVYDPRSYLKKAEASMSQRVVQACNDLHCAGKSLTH
Mtb bLac sens: beta-lactam sensitization of Mtb H37Rv. M. tuberculosis H37Rv growth with meropenem, percent inhibition. inhibition, % at 25 µM. 0.27% of 330,000 active; call rule not given here;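 also: growth measured after seven days incubation then overnight dye step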
Mtb FBA inh conf: Mtb FBA inhibition, confirmed; shares compounds with FBA Mtb inh; purified M. tuberculosis FBA, fluorescence read-out; inhibition, % at 1 µM; 78% of 5,600 active; in the data active = inhibition above about 27%
GDH-TPI counter-2: GDH-TPI inhibition counter-screen for FBA inhibitors. shares compounds with FBA Mtb inh. 81% of 5,600 active. inhibition, % at 1 µM. AID 652141. GDH-TPI coupled enzyme counterscreen, fluorescence; in the data active = inhibition above about 10%
Numbers stand for hits. Compounds with a hit are over-represented: about 4.2% of the library has one in this group of screens. Rule as the data show it, unless noted: active = inhibition above about 30%; inactive = the rest.

Results for COC(=O)C1=C(C)NC(=S)NC1c1cccc(OC)c1 (stereo unspecified) ?
CCHF vOTU inh: inactive

What do the screens show for `O=C(NCc1ccco1)C1CCN(c2ccc(N3CCOCC3)nn2)CC1`?
GDH-TPI counter-1: inactive; CCHF vOTU inh: inactive; RecA intein inh: inactive; FBA Mtb inh: 27; Mtb bLac sens: inactive; Mtb FBA inh conf: inactive; GDH-TPI counter-2: inactive

What do the screens show for `CCCCCCN1CCS(=O)(=O)N(Cc2ccc(F)cc2)C(C(=O)OC)C1` (stereo unspecified)?
CCHF vOTU inh: inactive

Results for O=C(CCCN1C(=O)/C(=C/c2cccs2)SC1=S)Nc1ccccc1O ?
GDH-TPI counter-1: inactive; CCHF vOTU inh: inactive; RecA intein inh: inactive; FBA Mtb inh: inactive; Mtb bLac sens: inactive

What do the screens show for `Cc1cc(OCC(=O)NCC2CCC(C(=O)O)CC2)c2c3c(c(=O)oc2c1)CCC3` (stereo unspecified)?
GDH-TPI counter-1: inactive; CCHF vOTU inh: inactive; RecA intein inh: inactive; FBA Mtb inh: inactive; Mtb bLac sens: inactive

Results for CCCCCCNC(=O)C1CSCCS(=O)(=O)N1Cc1ccccc1 (stereo unspecified) ?
CCHF vOTU inh: inactive

What do the screens show for `CCCN(CC(=O)Nc1ccccc1C)C(=O)c1ccc(-c2ccc(C(C)=O)cc2)o1`?
GDH-TPI counter-1: 31; RecA intein inh: inactive; FBA Mtb inh: 73; Mtb bLac sens: inactive; Mtb FBA inh conf: inactive; GDH-TPI counter-2: inactive

What do the screens show for `COc1c(Cl)cccc1-c1cn2ccccc2n1`?
GDH-TPI counter-1: inactive; CCHF vOTU inh: inactive; RecA intein inh: inactive; FBA Mtb inh: 68.1; Mtb bLac sens: inactive; Mtb FBA inh conf: inactive; GDH-TPI counter-2: inactive

Results for CC1CC(C)CN(C(=O)c2cc(-c3ccccn3)nc3ccccc23)C1 (stereo unspecified) ?
GDH-TPI counter-1: inactive; CCHF vOTU inh: inactive; FBA Mtb inh: inactive; Mtb bLac sens: inactive

How did CCCCN(CC)CCCNC(=O)c1cc2cc3ccc(C)cc3nc2o1 do in these assays?
GDH-TPI counter-1: 34.6; CCHF vOTU inh: inactive; RecA intein inh: inactive; FBA Mtb inh: 94.8; Mtb bLac sens: inactive; Mtb FBA inh conf: 77.6; GDH-TPI counter-2: 69.5

Results for Cc1nc(Nc2ccccc2)sc1C(=O)Nc1ccccc1 ?
GDH-TPI counter-1: inactive; CCHF vOTU inh: inactive; RecA intein inh: inactive; FBA Mtb inh: inactive; Mtb bLac sens: inactive

What do the screens show for `Nc1ccc(Nc2ccccc2)c(S(=O)(=O)O)c1`?
GDH-TPI counter-1: inactive; CCHF vOTU inh: inactive; RecA intein inh: inactive; FBA Mtb inh: 89.7; Mtb bLac sens: inactive; Mtb FBA inh conf: 84.5; GDH-TPI counter-2: 70.0

What do the screens show for `O=C(NC1CCCCN(Cc2ccc(Cl)cc2)C1=O)c1ccc(COc2ccccc2)cc1` (stereo unspecified)?
CCHF vOTU inh: inactive

How did CCN(c1ccccc1)S(=O)(=O)c1ccc(OC)c(NC(=O)c2ccco2)c1 do in these assays?
GDH-TPI counter-1: inactive; CCHF vOTU inh: inactive; FBA Mtb inh: inactive

How did CCOC(=O)N1CCN(C(=O)C[C@@H]2C(=O)N(Cc3ccc(OC)cc3)/C3=C/CCCCC[C@@]32C(=O)OCC)CC1 do in these assays?
CCHF vOTU inh: inactive

How did CCOc1ccc2oc(-c3ccccc3)c(C(=O)N3CCN(CCO)CC3)c2c1 do in these assays?
GDH-TPI counter-1: inactive; CCHF vOTU inh: inactive; FBA Mtb inh: 41.9; Mtb FBA inh conf: 93.2; GDH-TPI counter-2: 89.7

Results for Cc1cc(N=Cc2c(O)n(-c3cccc(Cl)c3)c(=O)c3ccccc23)no1 ?
GDH-TPI counter-1: inactive; CCHF vOTU inh: inactive; RecA intein inh: inactive; FBA Mtb inh: 57; Mtb bLac sens: inactive; Mtb FBA inh conf: 106; GDH-TPI counter-2: 83

What do the screens show for `NC(=O)CSc1oc(-c2ccc(F)cc2)nc1S(=O)(=O)c1ccccc1`?
GDH-TPI counter-1: inactive; CCHF vOTU inh: inactive; FBA Mtb inh: 62; Mtb bLac sens: inactive; Mtb FBA inh conf: 158; GDH-TPI counter-2: 89

Results for CCc1cc(=O)oc2c(C)c(OCC(=O)NC3CC(C)(C)NC(C)(C)C3)ccc12 ?
GDH-TPI counter-1: inactive; RecA intein inh: inactive; FBA Mtb inh: 37; Mtb bLac sens: inactive; Mtb FBA inh conf: 139; GDH-TPI counter-2: 124

How did O=C(COC(=O)c1n[nH]c2ccccc12)NCCc1ccc(Cl)cc1 do in these assays?
GDH-TPI counter-1: inactive; CCHF vOTU inh: inactive; FBA Mtb inh: inactive; Mtb bLac sens: inactive

What do the screens show for `COc1ccc(N2CCN(C(=O)c3cc4c(s3)-c3ccccc3OC4)CC2)cc1`?
GDH-TPI counter-1: inactive; CCHF vOTU inh: inactive; RecA intein inh: inactive; FBA Mtb inh: inactive; Mtb bLac sens: inactive

What do the screens show for `CCN(CC)CCN1C(=O)c2ccccc2NC1c1ccc(N(C)C)cc1` (stereo unspecified)?
GDH-TPI counter-1: inactive; CCHF vOTU inh: inactive; RecA intein inh: inactive; FBA Mtb inh: inactive; Mtb bLac sens: inactive

Results for CC(=O)c1ccc(S(=O)(=O)N2CCCC(N(C)CCc3ccccn3)C2)cc1 (stereo unspecified) ?
GDH-TPI counter-1: inactive; CCHF vOTU inh: inactive; RecA intein inh: inactive; FBA Mtb inh: 75.7; Mtb bLac sens: inactive; Mtb FBA inh conf: inactive; GDH-TPI counter-2: inactive

How did CC1=CC2=NC(=O)CC(C)(C(=O)N(CC(=O)NC3CCCC3)c3ccccc3F)N2C=C1 (stereo unspecified) do in these assays?
GDH-TPI counter-1: inactive; CCHF vOTU inh: inactive; RecA intein inh: inactive; FBA Mtb inh: 46.7; Mtb bLac sens: inactive; Mtb FBA inh conf: 44.7; GDH-TPI counter-2: 37.0

How did CC(/C=N/Nc1nnc2c(n1)[nH]c1ccccc12)=C\c1ccco1 do in these assays?
GDH-TPI counter-1: inactive; FBA Mtb inh: inactive; Mtb bLac sens: inactive

Results for COC(=O)c1ccccc1NCCO ?
GDH-TPI counter-1: inactive; CCHF vOTU inh: inactive; RecA intein inh: inactive; FBA Mtb inh: 109; Mtb bLac sens: inactive; Mtb FBA inh conf: 67; GDH-TPI counter-2: 55

How did COCC(C)OC(=O)c1c(N)n(-c2ccc(OC)c(OC)c2)c2nc3ccccc3nc12 (stereo unspecified) do in these assays?
RecA intein inh: inactive; Mtb bLac sens: inactive

Results for O=C1OCC2=C1C(c1ccc(F)cc1)c1cc3c(cc1N2)OCO3 (stereo unspecified) ?
GDH-TPI counter-1: inactive; CCHF vOTU inh: inactive; FBA Mtb inh: 27; Mtb FBA inh conf: 133; GDH-TPI counter-2: 142

How did O=c1c2c(nc3c(-c4ccc(Cl)cc4)c[nH]n13)CCC2 do in these assays?
GDH-TPI counter-1: inactive; CCHF vOTU inh: inactive; RecA intein inh: inactive; FBA Mtb inh: 44.1; Mtb bLac sens: inconclusive; Mtb FBA inh conf: 31.9; GDH-TPI counter-2: 27.6

What do the screens show for `O=C1c2ccccc2NC(c2cccc(F)c2)N1Cc1ccco1` (stereo unspecified)?
GDH-TPI counter-1: inactive; CCHF vOTU inh: inactive; RecA intein inh: inactive; FBA Mtb inh: 59.6; Mtb bLac sens: inactive; Mtb FBA inh conf: 74.3; GDH-TPI counter-2: 59.0

How did N#CCc1nn2c(-c3ccccc3)ccnc2c1C#N do in these assays?
GDH-TPI counter-1: inactive; CCHF vOTU inh: inactive; RecA intein inh: inactive; FBA Mtb inh: 68.7; Mtb bLac sens: inactive; Mtb FBA inh conf: 120.9; GDH-TPI counter-2: 91.5

Compound activity: PubChem BioAssay, several laboratories
